The campaign covered roughly 2,100 compounds. About 1,100 (52%) were called active. About 27% were inconclusive and are not listed. So high a share suggests a set chosen from earlier hits. The list shows a part of the results. Values without a mark were called inactive. Calls come from the whole dose curve; as a rule, active = well fitted inhibition curve with a large enough effect; inconclusive = small, poorly fitted or top-dose-only effect; inactive = no such curve, though single readings can be large or run the other way.
Molecular target: DNA dC->dU-editing enzyme APOBEC-3G (Homo sapiens) (UniProt Q9HC16)
Test: qHTS for inhibitors of Vif-A3G interactions: Cherry picks counterscreen;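 note: hits raise yellow fluorescence by blocking Vif-driven A3G-eYFP degradation; nearly all actives have a fitted effect of over 70% in size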;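 for max response: max response given as percent of control signal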
Details: HeLa A3G-eYFP + Vif (tagged APOBEC3G with the HIV-1 protein that degrades it), eYFP fluorescence, 24 h
Procedure, shortened: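 HeLa cells stably expressing A3G-eYFP and Vif were treated for 24 h at 37 deg C with compounds at several concentrations; yellow fluorescence (Ex 488 nm, Em 500-530 nm) read by Acumen Explorer, MG132 as positive control.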
Potency is the fitted concentration of half-maximal effect.

Sequence of DNA dC->dU-editing enzyme APOBEC-3G (Homo sapiens) (Q9HC16 whole entry, looked up): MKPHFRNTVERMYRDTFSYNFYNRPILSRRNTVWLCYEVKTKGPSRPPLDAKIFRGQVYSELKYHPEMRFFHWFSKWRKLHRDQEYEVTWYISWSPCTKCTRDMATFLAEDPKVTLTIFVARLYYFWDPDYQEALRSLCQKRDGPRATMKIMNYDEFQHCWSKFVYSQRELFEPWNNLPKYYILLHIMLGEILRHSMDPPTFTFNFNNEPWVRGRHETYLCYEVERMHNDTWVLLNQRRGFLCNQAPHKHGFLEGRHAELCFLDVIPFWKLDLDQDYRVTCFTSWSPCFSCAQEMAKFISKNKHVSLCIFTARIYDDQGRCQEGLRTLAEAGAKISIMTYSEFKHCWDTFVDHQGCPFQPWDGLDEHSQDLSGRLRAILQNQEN

| SMILES | Potency | max response |
| --- | --- | --- |
| Cc1ccc(/C=N/NC(=O)CCCOc2ccc(Cl)cc2Cl)cc1 | 7.9 µM (active) | – |
| O=[N+]([O-])c1ccc(Oc2cccc3cccnc23)c([N+](=O)[O-])c1 | 12.5 µM (active) | – |
| CCOC(=O)c1c(CN(CC)CC)n(-c2ccccc2)c2ccc(O)cc12 | – | 2.24% |
| O=c1oc2cc(O)ccc2cc1-c1nc(-c2ccc(Cl)c(Cl)c2)cs1 | 1.16 µM (active) | – |
| CCN(CC)c1ccc(NC(=O)c2cccc(F)c2)c(C)c1 | 4.98 µM (active) | – |
| N#Cc1cc2ccccc2nc1SCC(=O)Nc1ccccc1N1CCOCC1 | – | -5.1% |
| Cc1noc(C)c1COc1ccc(C(=O)NNC(=O)c2ccccc2F)cc1 | 8.86 µM (active) | – |
| Cc1cccc(OCCOc2ccccc2C=C(C#N)C#N)c1 | 22.3 µM (active) | – |
| Cc1nc2c3cc(F)ccc3n(Cc3ccccc3F)c2s1 | 14 µM (active) | – |
| COc1cc(S(=O)(=O)Nc2ccccc2N2CCCCC2)ccc1NC(C)=O | 2.23 µM (active) | – |
| CCOC(=O)c1[nH]c(C)c(C(=O)Nc2cc(OC)ccc2OC)c1C | 3.53 µM (active) | – |
| O=C(O)c1ccc(N/N=C/C(Br)=C/c2ccccc2)cc1 | – | 24.8% |
| O=C1c2ccccc2C(=O)c2cc(N3CCCCC3)ccc21 | 6.27 µM (active) | – |
| Cc1ccc(CNC(=O)c2cccc3c2C(=O)c2ccc(N4CCC(C)CC4)cc2S3(=O)=O)cc1 | – | -0.215% |
| Cn1cccc1/C=C1\SC(=Nc2ccccc2)NC1=O | 2.5 µM (active) | – |
| Cn1nnc2c[n+](CC(=O)c3ccc(Cl)cc3)cc(Br)c21 | 19.8 µM (active) | – |
| Cc1ccc2nc(SCC(=O)Nc3ccc4sc(C)nc4c3)c(C#N)cc2c1 | 18.4 µM (active) | – |
| Cc1ccc(C(=O)NC2c3ccccc3-c3ccccc32)cc1 | 1.98 µM (active) | – |
| Cc1cc(C)c2cc3c(N)c(C(=O)Nc4c(C)[nH]c(=O)[nH]c4=O)sc3nc2c1 | 11.6 µM (active) | – |

| SMILES | Potency | max response |
| --- | --- | --- |
| Cc1ccc2nc(NS(=O)(=O)c3ccc(Cl)cc3)c(Nc3ccc(C(=O)O)cc3)nc2c1 | – | 2.4% |
| Cc1ccc2nc(/C(C#N)=C/c3ccc(-c4ccc(F)cc4F)o3)[nH]c2c1 | 1.64 µM (active) | – |
| COc1ccc(C(=O)C[n+]2cc(Br)cc3ccccc32)cc1 | 8.2 µM (active) | – |
| CC(=O)Nc1sc(/C(C#N)=C\c2cccc(Cl)c2)nc1-c1ccc(C)cc1 | 4.61 µM (active) | – |
| O=C1c2ccccc2-c2onc3c(N4CCN(C5CCCCC5)CC4)cc(NCCO)c1c23 | 2.59 µM (active) | – |
| Cc1ccc(-c2nc3sc(C#N)c(N)n3c(=O)c2C#N)cc1 | 25.9 µM (active) | – |
| CCCCOc1ccc(/C=C/C2=CC(C)(C)NC(=S)N2)cc1OCC | – | -1.97% |
| O=c1[nH]c2cc(Br)cnc2nc1/C=C(\O)c1ccc(F)cc1 | 18.4 µM (active) | – |
| COc1cc2nc(SCC(=O)NCc3ccco3)n(Cc3ccc(Cl)cc3)c(=O)c2cc1OC | – | -29.6% |
| Cc1ccc2nc(/C(C#N)=C\c3ccc([N+](=O)[O-])o3)[nH]c2c1 | 18.4 µM (active) | – |
| O=c1[nH]c(-c2cccnc2)nc2sc(-c3ccccc3)cc12 | 0.627 µM (active) | – |
| COc1ccc(N/C=C2\C(=O)CCc3c2oc2cc(Cl)c(O)c(Cl)c32)cc1 | – | -5.39% |
| N#CCc1ccc(NC(=O)/C=C/c2ccc([N+](=O)[O-])o2)cc1 | 13 µM (active) | – |
| Cc1cccc2cc3c(N)c(C(=O)Nc4ccc(N5CCOCC5)cc4)sc3nc12 | 14 µM (active) | – |
| Cc1ccc(F)c(S(=O)(=O)NC(=O)C2(C)CCN2C(=O)Cc2ccc(Cl)cc2Cl)c1 (configuration not stated) | – | 13% |
| CCN(CC)c1ccc2cc(-c3nnc(-c4cccc(Cl)c4)o3)c(=O)oc2c1 | 2.59 µM (active) | – |
| COc1ccc(NC(=O)c2oc3ccc(S(=O)(=O)N4CCOCC4)cc3c2C)cc1 | – | 9.65% |
| CCCCN1C(=O)/C(=C2/Sc3ccccc3N2C)S/C1=N\c1ncn[nH]1 | 20.6 µM (active) | – |
| c1ccc2c(-c3nc4ccccc4[nH]3)cccc2c1 | 11.2 µM (active) | – |

| SMILES | Potency | max response |
| --- | --- | --- |
| CC(C)n1cc(/C=C/c2cc[n+](C)cc2)c2ccccc21 | 3.53 µM (active) | – |
| CCOc1cc(C(=O)NN=C2CCCC2)cc(OCC)c1OCC | – | -1.27% |
| COc1ccccc1Nc1cc2cc(Br)ccc2c(=O)[nH]1 | 15.8 µM (active) | – |
| O=C1NC(=Nc2ccc(O)cc2)S/C1=C/c1ccco1 | 8.86 µM (active) | – |
| N#Cc1c(C(F)(F)F)cc(-c2ccco2)nc1SCc1ccccn1 | 16.4 µM (active) | – |
| CCN(CC)c1ccc(/C=C/c2cc(-c3ccccc3)c3ccccc3n2)cc1 | 1.98 µM (active) | – |
| CCOc1cc(/C=C(\C#N)c2nc(-c3cccs3)c(NC(C)=O)s2)ccc1O | – | 51.1% |
| CCCC(=O)Nc1nc2ccc(NC(=O)c3ccccc3F)cc2s1 | 15.8 µM (active) | – |
| N#C/C=C/N1CCN(C(=O)c2ccco2)CC1 | – | -14.7% |
| COC(=O)Nc1ccc(S(=O)(=O)N2CCCc3ccccc32)cc1 | 3.53 µM (active) | – |
| Cc1ccc(-c2nc(-c3cc4cccc(OCc5cccc(F)c5)c4oc3=O)no2)cc1 | 23.1 µM (active) | – |
| CN(C)C(=O)c1cccc(-c2cnc3c(NC=O)cc(-c4ccccc4F)cn23)c1 | – | -0.0482% |
| COc1ccc(NC(=O)C2(C)Cc3c(-c4cccc(NC(C)=O)c4)ccnc3O2)cc1 (configuration not stated) | 1.77 µM (active) | – |
| CC[n+]1c(/C=C/Nc2ccccc2)oc2ccc(OC)cc21 | 14.6 µM (active) | – |
| COc1ccc(OC)c(NS(=O)(=O)c2ccc(Cl)s2)c1 | 12.5 µM (active) | – |
| CCN(Cc1ccccc1)c1ccc(/C=C/c2nccc3ccccc23)cc1 | 13 µM (active) | – |
| S=c1[nH]cnc2sc(-c3ccccc3)cc12 | – | 1.89% |
| CN(C)c1ccc(/C=C/C(=O)c2c(O)c3ccccc3oc2=O)cc1 | 1.3 µM (active) | – |
| CN(C)c1ccc(/C=C/c2ccnc3c(N)cccc23)cc1 | 14.6 µM (active) | – |

Reference: PubChem BioAssay AID651813 (National Center for Advancing Translational Sciences (NCATS), 2012)
